In PubChem BioAssay AID2391 (Southern Research Specialized Biocontainment Screening …, 2010):
Out of some 310,000 compounds screened, about 410 (0.13%) were called active. About 2% were inconclusive and are not listed. No rule for the calls is given here. The list is a sample of the results. Measured potencies and affinities stand elsewhere.

assay: inhibition of RSV-induced cytopathic effect – HEp-2 cells, primary 10 µM value included (AID 2391); settings: at 10 µM, active compounds read high

CPE inhibition, inactive:
CCOc1ccc(Br)cc1S(=O)(=O)Nc1ccc(C(=O)OCC(=O)Nc2ccc(C#N)cc2)cc1 2.94%
O=C(NC1CCN(S(=O)(=O)c2cccc(Cl)c2)CC1)C1CCCCC1 1.22%
CCOc1ccc(S(=O)(=O)NCCC(=O)Nc2nnc(C)s2)cc1 1.74%
CCCOc1ccc(N2C(=O)CC(N(CCc3ccc(OC)cc3)C(=O)c3ccccc3)C2=O)cc1 (configuration not stated) 3.8%
CCCOc1ccc(N2C(=O)CC(N(Cc3ccccc3)N=O)C2=O)cc1 (configuration not stated) -0.02%
N#C/C(=C\c1ccccc1O)C(=O)Nc1ccccn1 9.95%
COc1cc(/C=N/NC(=O)COc2c(C)cc([N+](=O)[O-])cc2C)ccc1OC(=O)c1ccccc1Br 5.39%
Cc1cc([N+](=O)[O-])cc(C)c1OCC(=O)N/N=C/c1ccc(OC(=O)c2ccccc2)cc1 10.1%
Cc1sc2c(c1C)c(=O)n(-c1ccc(Cl)cc1)c(=O)n2Cc1cc(=O)n2ccccc2n1 8.46%
COc1cc(-n2c(=O)c3ccccc3n(Cc3cc(=O)n4ccccc4n3)c2=O)cc(OC)c1OC 2%
Cc1ccc(-n2c(=O)c3c(C)c(C)sc3n(Cc3cc(=O)n4ccccc4n3)c2=O)cc1C 11.6%
Cc1ccc(-n2c(=O)c3c4c(sc3n(Cc3cc(=O)n5ccccc5n3)c2=O)CCC4)cc1C 9.89%
O=c1c2sccc2nc(SCc2cc(=O)n3ccccc3n2)n1Cc1ccccn1 0.36%
CCOc1ccc(-n2c(=O)c3sccc3n(Cc3ccc(C)cc3)c2=O)cc1 2.63%
Cc1sc2ncnc(N3CCC(C(=O)Nc4ccc(Br)cc4Br)CC3)c2c1C 10.1%
CCOC(=O)c1cc(-c2ccccc2)n(Cc2cc(CC)no2)n1 2.08%
Cc1ccc(-n2nc3c(c2NC(=O)c2ccco2)CS(=O)(=O)C3)cc1 1.04%
Cc1ccc(S(=O)(=O)Nc2ccncc2)c(C)c1N(C)S(=O)(=O)c1ccc(Cl)cc1 3.66%
CCOC(=O)c1c(C)nc2c(c1-c1cc(OC)ccc1OC)C(=O)c1ccccc1-2 0.88%
CN(C)[C@@H]1CCC[C@@H]1OC(=O)C(c1ccccc1)c1ccccc1 1.33%
COc1ccc(C(=O)NCc2nnc(SCC(=O)Nc3cc(C)on3)o2)cc1OC 0.22%
Cc1ccccc1-c1cc2nc(C)c(C)c(=O)n2[nH]1 2.53%
Cc1cccnc1NC1CCCCC1 0.99%
COc1ccc(NC(=O)COc2ccccc2C(=O)NCC(c2ccccc2)N(C)C)cc1Cl (configuration not stated) 0.1%
O=C(/C=C/c1c(Cl)cccc1Cl)Nc1ccncc1 15.2%
CN(C)c1ccc(NC(=O)/C=C/c2ccccc2Cl)cc1 4.05%
CCCCNCc1cc(Br)c(OCC(=O)N2CCOCC2)c(OC)c1 0.24%
O=C(O)Cc1ccc(NC(=O)c2ccc3c(c2)C(=O)N(Cc2ccco2)C3=O)cc1 1.76%
O=C(Nc1ccc2c(c1)CCC2)C1CCCN(c2ncccn2)C1 (configuration not stated) -1.9%
Cc1cccc(-c2nc(CSCC(=O)N3CCN(Cc4ccc5c(c4)OCO5)CC3)c(C)o2)c1 4.52%
O=C1CC(SC(=NCc2ccc3c(c2)OCO3)Nc2ccccc2)C(=O)N1c1ccccc1 (configuration not stated) 3.83%
CCOc1ccc(NC(=NCc2ccc3c(c2)OCO3)SC2CC(=O)N(c3ccccc3)C2=O)cc1 (configuration not stated) 1.98%
O=C(O)c1ccc(N2C(=O)CC(SC(=NCc3ccc4c(c3)OCO4)Nc3ccccc3)C2=O)cc1 (configuration not stated) 5.3%
CCOc1ccc(NC(=NCc2ccc3c(c2)OCO3)SC2CC(=O)N(c3ccc(OCC)cc3)C2=O)cc1 (configuration not stated) 2.56%
COc1ccc(CN2C(=O)c3cccnc3C2=O)cc1S(=O)(=O)N(C)c1cccc(C)c1 1.8%
O=C(Nc1ccc(Cn2cccn2)cc1)c1ccc(COc2cccc(Br)c2)cc1 -0.58%
Cc1ccc(C(=O)NCC2CCCN2S(=O)(=O)c2cccs2)cc1C (configuration not stated) 1.81%
Cc1ccc(-c2nc3cc(NC(=O)C(C)C)ccc3o2)cc1 4.38%
CCC(C)c1ccc2oc(-c3ccc(NC(=O)c4ncn[nH]4)cc3)nc2c1 (configuration not stated) 9.89%
Cc1ccc(-c2nc3cc(NC(=O)C(C)C)ccc3o2)cc1C 14.6%
CCCC(=O)Nc1cccc(-c2nc3cc(C)c(C)cc3o2)c1 1.54%
CCCC(=O)Nc1ccc(-c2nc3cc(C)ccc3o2)cc1 40.7%
CCC(C)NCC(=O)Nc1ccc(-c2nc3cc(NC(=O)CNC(C)CC)ccc3o2)cc1 (configuration not stated) 1.28%
Clc1ccc(CSc2ccc(-c3cccnc3)nn2)cc1 20.4%
Cc1c(C(=O)OCC(=O)Nc2c(C)n(C)n(-c3ccccc3)c2=O)oc2ccccc12 0.38%
Cc1cc(OCC(O)CN2CCCC2)cc(C)c1Cl (configuration not stated) -0.91%
CC(C)n1c(SCC(=O)N2CCCC2)nc2c1c(=O)n(C)c(=O)n2C -0.46%
CCCN(Cc1nnc(-c2ccccc2Cl)o1)C(=O)c1oc2ccccc2c1C 44%
O=C(c1ccccc1)c1cc([N+](=O)[O-])ccc1N1CCCC1 3.67%
S=c1nccc(-c2cccs2)[nH]1 5.75%
O=C1c2ccccc2NC2(CCCC2)N1N=C1CCCC1 2.08%
O=C1CC(NCc2ccccc2F)C(=O)N1c1ccccc1 (configuration not stated) 0.44%
Cc1ccc(NC(=O)CCS(=O)(=O)c2cccc3nonc23)c(Cl)c1 0.71%
COC(=O)c1ccc(CSc2nc3ccccc3c(=O)n2CC(C)C)o1 4.85%
COC(=O)c1ccc(Cn2nnc3ccccc3c2=O)o1 4.91%
Cc1c(C)c2ccc(OCC(=O)Nc3nccs3)cc2oc1=O 20.3%
COc1ccc(OC)c(N(C(=O)c2ccco2)C(C(=O)NC2CCCC2)c2ccc(N3CCOCC3)cc2)c1 (configuration not stated) 1.32%
COc1cc(/C=C2\SC(=S)N(NS(=O)(=O)c3ccccc3)C2=O)ccc1O 4.97%
CCOc1ccc(/C=C2\SC(=S)N(NS(=O)(=O)c3ccccc3)C2=O)cc1OC 2.94%
CN1CCN(C(=O)c2cc(Cl)cc(Cl)c2NC(=O)c2ccco2)CC1 0.57%
Cc1cc(NC(=O)c2cc3ccccc3o2)ccc1NC(=O)c1ccccc1 5.86%
O=C(Nc1ccc(NC(=O)c2cc3ccccc3o2)cc1)c1ccc2c(c1)OCCO2 6.03%
Cc1ccc(N(CC(=O)NCCc2ccc(F)cc2)S(=O)(=O)c2ccc(Cl)c([N+](=O)[O-])c2)c(C)c1 3.85%
Cc1cc(C)c2nc(N3CCC(C(=O)NCCCN4CCCCC4)CC3)sc2c1 21.9%
Cc1cccc(S(=O)(=O)Nc2ccc(-c3cn4ccccc4n3)cc2)c1 21%
COC(=O)Cn1c(=NC(=O)c2cccc(OC)c2)sc2cc(OC)ccc21 1.97%
Nc1c(C(=O)N/N=C/c2ccc(Cl)cc2)cnn1-c1ccccc1 0.12%
NNC(=O)c1cc(-c2ccccc2)sc1N 1.27%
CC(C)CCN1CCN(Cc2cccn2-c2nccs2)CC1CCO (configuration not stated) 1.17%
OCCC1CN(Cc2cccn2-c2nccs2)CCN1Cc1ccccc1 (configuration not stated) -1.03%
COc1ccc(Cn2nnnc2C(c2cccs2)N2CCOCC2)cc1 (configuration not stated) 0.05%
CC(=O)Nc1ccc(NC(=O)c2c(C)nn(Cc3ccccc3)c2Cl)cc1 5.46%
Cc1nn(-c2ccccc2Cl)c(Cl)c1/C=N/Nc1nc2ccccc2s1 4.62%
Cc1nn(-c2ccccc2Cl)c(Cl)c1/C=N/Nc1cccc(C(=O)O)c1 3.47%
CCC(C(=O)Nc1c2c(nn1C(C)(C)C)CS(=O)(=O)C2)c1ccccc1 (configuration not stated) 1.09%
Cn1ccnc1SCc1ccc(Cl)cc1Cl 1.17%
N#Cc1c(-c2ccccc2Cl)noc1/C=C/Nc1ccc(C(=O)O)cc1 2.42%
CN(C)/C=C/c1onc(-c2c(Cl)cccc2Cl)c1C#N 1.69%
O=C(c1ccccc1Sc1c(Cl)cccc1[N+](=O)[O-])N1CCOCC1 4.6%
COc1ccc(/C(C)=N/NC(=O)C2C3CCCCC32)c(OC)c1 (configuration not stated) -0.16%
CCc1ccc(OCC(=O)Nc2ccc3c(c2)OCCO3)cc1 0.88%
Cc1ccc2c(c1)cc(CN(Cc1ccco1)C(=O)N1CCOCC1)c1nnnn12 -0.68%
Cc1ccc2c(c1)cc(CN(Cc1cccs1)C(=O)c1ccco1)c1nnnn12 4.88%
O=C(c1ccc(Cl)c(S(=O)(=O)N2CCCC2)c1)N1CCOCC1 4.9%
O=c1[nH]c(CNCc2cccnc2)nc2ccccc12 1.68%
CCC1C(=O)n2nc(-c3ccccc3)cc2N=C1C (configuration not stated) 0.9%
Cc1cccc(NS(=O)(=O)c2cc(C(=O)OCC(=O)Nc3cc(C)on3)ccc2C)c1 -0.1%
Cc1cc(NC(=O)c2c(Cl)cccc2Cl)no1 -0.16%
Cc1cc(NC(=O)COc2ccc(N(C)S(=O)(=O)c3ccccc3)cc2)no1 0.18%
Cc1cc(NC(=O)COC(=O)c2cc(S(=O)(=O)N(C)c3ccccc3)ccc2Cl)no1 0.4%
Cc1cc(NC(=O)COC(=O)c2oc3c(Cl)cccc3c2C)no1 2.63%
Cc1cc(NC(=O)COC(=O)c2ccc(NS(=O)(=O)c3ccc(C)c(C)c3)cc2)no1 0.64%
